GLP1R inv ag: qHTS of GLP-1 Receptor Inverse Agonists (Inhibition Mode). 1.6% of 410,000 active. HEK293 GLP-1R CRE-luciferase, luminescence, 24 h; GLP-1R form is constitutively active. Potency, µM (highest dose often 38.3 µM), without a hit: top-dose activity change, negative = inhibition, most hits filed as inhibitors. Glucagon-like peptide 1 receptor (Homo sapiens), P43220; further: on the % scale 0 is the no-effect control and ±100 the full control effect; nearly all actives have a fitted effect of over 55% in size
Target sequence (P43220 whole entry, looked up): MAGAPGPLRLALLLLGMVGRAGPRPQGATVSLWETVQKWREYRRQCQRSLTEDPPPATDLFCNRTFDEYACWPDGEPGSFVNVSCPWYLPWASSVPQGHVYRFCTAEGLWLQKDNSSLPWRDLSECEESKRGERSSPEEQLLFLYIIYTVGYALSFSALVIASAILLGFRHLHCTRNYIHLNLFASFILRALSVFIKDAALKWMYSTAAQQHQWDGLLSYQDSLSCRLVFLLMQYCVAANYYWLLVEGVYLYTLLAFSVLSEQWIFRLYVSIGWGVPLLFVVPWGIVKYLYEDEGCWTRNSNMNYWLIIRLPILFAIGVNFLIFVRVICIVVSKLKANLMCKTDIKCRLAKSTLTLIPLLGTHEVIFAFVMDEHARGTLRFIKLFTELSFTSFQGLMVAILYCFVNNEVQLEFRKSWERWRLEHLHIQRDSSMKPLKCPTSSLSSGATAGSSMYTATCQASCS
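Constitutively active GLP-1R drives a cAMP-responsive luciferase in stably transfected HEK293 cells; test compounds are added after overnight (12 h) attachment and left 24 hr, and signal loss in luminescence marks inhibition.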
HEK293 tox: qHTS of GLP-1 Receptor Inverse Agonists: Cytotox Screen; Potency, µM (series often up to 38.3 µM), for inactives: top-dose activity change, negative = inhibition, hits mostly inhibitors; 0.13% of 410,000 active; HEK293 cAMP-luciferase reporter cells, luminescence, 24 h;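 further: loss of luciferase light is scored as toxicity; on the % scale 0 is the no-effect control and ±100 the full control effect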
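Quantitative HTS format, 1536 wells, 200 cells/uL seeded. Compounds: 23 nL, 24 h, 37 °C. Detection: luciferase reagent, luminescence at 12 min RT; decreased signal taken as cytotoxic.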
GLP1R ag: qHTS of GLP-1 Receptor Agonists | Potency, µM (series often up to 45.6 µM), without a hit: at the top dose activation, most hits filed as activators | HEK293 GLP-1R CRE-luciferase, luminescence, 4-6 h; cells express a hypersensitive GLP-1R form | AID 624172, 2012 | 0.007% of 380,000 active; further: % of control where 0% means no effect
BRCA1 expr act: qHTS Assay to Identify Small Molecule Activators of BRCA1 Expression; Potency, µM (highest dose often 46.1 µM), inactives show top-dose activation, most hits filed as activators; AID 624202, 2012; MCF7-BRCA1-FFLuc reporter, luminescence, 48 h; response scale: scaled: vehicle 0%, 10 µM genistein 100%; 1.1% of 380,000 active; further: nearly all actives have a fitted effect of over 80% in size
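MCF7 cells carrying a BRCA1-firefly luciferase reporter (2000 cells/well, phenol-red free MEM) were attached for 2 h at 37 °C, then given compounds for 48 h. Luminescence was read 15 min after luciferase reagent; activity normalized to genistein (10 microM) and DMSO.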
Integrin act MD: qHTS for Activators of Integrin-Mediated Alleviation for Muscular Dystrophy; alpha7betagal myoblasts, beta-gal FDG fluorescence, 48 h; Potency, µM (top dose mostly 38.3 µM), for inactives: at the top dose activation, most hits filed as activators; 0.064% of 350,000 active; AID 624291, 2012;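 further: 100% = response of the positive control SU9516; nearly all actives have a fitted effect of over 60% in size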
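alpha7betagal+/- myoblasts (passage 13, 250/well) treated 48 h at 37C with compounds at 1:260 dilution of DMSO stock. Lysed, then beta-galactosidase activity read as FDG fluorescence (ex 480/em 540) after 30 min, with pre-read for autofluorescence.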
An asterisk follows results filed as active; ? = inconclusive; nt = no result shown; [ ] = dose if it differs, or a comment. In the library only some 2.7% were active in any assay of this set; here they are far more common. The call rests on the fitted dose curve; in most records, active means well fitted curve in the direction sought with a large enough effect; inconclusive means small, poorly fitted or top-dose-only effect, or another doubt; inactive means no such curve, though single readings can be large; an effect the other way counts as inactive or inconclusive. Potency means the concentration at half of the fitted maximal effect.

SMILES | GLP1R inv ag | HEK293 tox | GLP1R ag | BRCA1 expr act | Integrin act MD
CCOc1ccc(C2C(C(N)=O)=C(C)Nc3nc(-c4ccc(OC)cc4)nn32)cc1 (configuration not stated) | 9% | 15% | nt | nt | nt
Cc1c(Cl)cccc1Nc1nc(N)nc(CSc2ncccn2)n1 | 0% | 3% | 12% | 10µM* | 19%
C1=Cc2ccccc2/C1=C/c1ccc2c(c1)OCO2 | nt | nt | nt | 58% | nt
O=C(Nc1cccc(Cl)c1)Nc1nnc([C@@H]2C[C@H](O)[C@@H](CO)O2)s1 | ? | -11% | -3% | ? | nt
COc1ccc(N2CCN(CCNC(=O)Nc3cccc(C)c3C)CC2)cc1 | 5% | 1% | 1% | 1% | 10%
C(=N\Nc1nc(Nc2ccccc2)nc(N2CCOCC2)n1)/c1c[nH]c2ccccc12 | ? | 32% | -9% | -56% | -50%
O=C1S/C(=C\c2cccs2)C(=O)N1c1ccc(O)cc1 | 23% | 0% | -5% | 11µM* | -23%
CC(C)(C)N(Cc1ccccc1)C(=O)c1ccc(Br)o1 | -41% | -13% | -13% | -17% | 15%
COC(=O)c1ccc(CCc2cc(O)ccc2O)cc1 | ? | 10µM* | -2% | -2% | -49%
CCN(CC)CCNC(=O)c1ccc(Cn2c(SCc3ccccc3)nc3cccnc32)cc1 | ? | -9% | nt | nt | nt
CCSc1oc(-c2cccs2)nc1S(=O)(=O)c1ccc(Br)cc1 | -2% | 1% | nt | nt | nt
Cc1cc(OCC(=O)N(C)Cc2ccccc2)ccc1Br | 10µM* | 4% | 3% | 25% | ?
Cc1c(C(=O)Nc2cccc([N+](=O)[O-])c2)cnn1-c1ccccc1 | ? | -18% | -3% | 2.5µM* | 41%
O=[N+]([O-])c1cc(/C=N/N2CCCCC2)ccc1Cl | ? | 0% | 20% | 11µM* | -24%
CCCNc1nc(-c2ccccc2)c(C(=O)OCC)cc1C#N | ? | -14% | 21% | -73% | 1%
Cc1oc(-c2cccc(Cl)c2)nc1Cn1c(SCc2ccccc2F)nc2ccncc21 | 16% | 2% | nt | 0% | nt
O=S(=O)(Nc1nc2ccccc2nc1Nc1cccc(S(=O)(=O)N2CCCCC2)c1)c1ccccc1 | 11µM* | -29% | -18% | -83% | -28%
CC(NC(=O)c1ccc(Br)cc1)c1ccc2c(c1)CCCC2 (configuration not stated) | 10µM* | -2% | 2% | -14% | 9%
O/N=C/c1ccc(OCc2ccccc2)c(Cl)c1 | ? | -16% | 21% | 10µM* | 14%
CCOC(=O)Cc1ccc(NC(=O)c2ccc(C(C)(C)C)cc2)cc1 | 5µM* | -20% | -11% | -79% | -10%
Cc1ccc([N+](=O)[O-])cc1NC(=O)CN(C(=O)c1ccccc1Cl)C1CCCCC1 | 10µM* | -30% | -12% | -32% | 16%
O=C(COc1ccccc1Cl)OCc1cc(=O)n2nc(C3CC3)sc2n1 | 10% | -1% | nt | -1% | nt
CN(C)c1ccc(/C=C/c2ccnc3cc(Cl)ccc23)cc1 | nt | nt | nt | -49% | nt
CCOC(=O)c1ccc(NC(=O)Nc2ccccn2)cc1 | -10% | -27% | 5% | 5µM* | 9%
Cc1ccc(C(=O)NCC(c2ccco2)N2CCc3ccccc3C2)cc1 (configuration not stated) | ? | 11% | 1% | 0% | 17%
Cc1cc(C)nc(NC(=O)/C=C/c2ccc(Cl)cc2Cl)c1 | ? | -3% | 8% | 6.3µM* | -36%
C1=CN2CC=Cc3cc(/C=C/c4ccnc5ccccc45)cc(c32)C1 | nt | nt | nt | -51% | nt
O=C(NCc1ccccc1F)c1ccc2c(c1)OCO2 | -7% | -3% | 0% | 49% | 10%
C/C(Nc1ccc(Cl)c(Cl)c1)=C1/CCOC1=O | ? | 14% | 0% | 5% | 15%
